# In all, about 69,000 compounds went through this assay and about 8,600 (12%) showed an effect of 50% or more. What follows is part of a selection rich in strong results, with near analogues and random picks from the rest.
# System: Plasmodium berghei
# Test: Screen against P. berghei liver stage (PbLuc), transformed with Luciferase, at 10uM
# Type: functional, HepG2
# Settings: tested at 10 uM
row,Compound,INHIBITION [%]
1,CC(C)NC(=O)N1Cc2nccn2CC(CN2CCCC2)C1 (configuration not stated),73
2,CS(=O)(=O)N(Cc1ccon1)c1cccc(Br)c1,-11.9
3,COCCn1cncc1-c1nc2c([nH]1)CC(C)(C)CNC2=O,-27.6
4,Cc1occc1C(=O)NCc1cccnc1N(C)C,33.15
5,O=c1c2sccc2nc2n1CCN(Cc1cc(F)ccc1F)CC2,3.91
6,COc1ccc(S(=O)(=O)NCC(O)c2sccc2C)cc1C (configuration not stated),6.34
7,N#Cc1ccsc1C(=O)N1CCCN(Cc2cscn2)CC1,-14
8,O=C(Nc1nccs1)C1CCN(Cc2cccc3c2OCCO3)CC1,37.6
9,CC(CNC(=O)CCCn1cncn1)N1CCc2ccccc2C1 (configuration not stated),69.7
10,c1coc(CN2CCCn3c(nnc3Cn3cccc3)C2)c1,45.4
11,COc1ccc(NC(=O)NCC(O)c2ccccc2F)c(OC)c1 (configuration not stated),3.15
12,COc1ccc2nnc(CCCC(=O)NCCc3ccccn3)n2n1,51.9
13,Cc1nc(C2CCCN2Cc2nc(C3CC3)no2)no1 (configuration not stated),26.9
14,CNC(=O)c1ccc(C(=O)N2CCC(Nc3cccnn3)CC2)cn1,-0.219
15,CCn1cc(CN2CCCC(c3[nH]ncc3S(C)(=O)=O)C2)cn1 (configuration not stated),57.2
16,CS(=O)(=O)NCc1cccc(COC2CCCCC2)c1,9.63
17,CCOc1ccc(NCc2cnc(N3CCN(C)CC3)nc2)cn1,-15.7
18,Cc1cc(C)n(CC2CN(CC(=O)N3CCNC3=O)CCO2)n1 (configuration not stated),-3.7
19,CCc1nnsc1C(=O)NCCc1nnc2n1CCC2,14.3
20,COc1cccc(S(=O)(=O)CCN2CCn3c(C)nnc3C2)c1,-17
21,CC(=O)N(Cc1noc(C)n1)C1CCN(Cc2ncc(C(C)C)o2)C1 (configuration not stated),11.6
22,CC(=O)N1CCC(NC(=O)c2cc(Cl)ccc2-n2cnnn2)CC1,37.7
23,O=C(C1=CCCCC1)N1CCO[C@H]2[C@H](Oc3ccccn3)CC[C@@H]21,27.6

row,Compound,INHIBITION [%]
1,CCCN1CCCC2(CCN(Cc3cncn3C3CCCC3)C2)C1=O (configuration not stated),21.2
2,Cc1ccc(S(=O)(=O)N2CCC(c3n[nH]cc3C(=O)N(C)C)CC2)cc1,12.8
3,CCc1cc(NCC(O)CN2CCCC2)ncn1 (configuration not stated),18.5
4,COCC1CN(C(=O)c2cccn2C)Cc2nccn2C1 (configuration not stated),42.1
5,Cc1oc(C)c(C(=O)NCc2cccnc2)c1C,-8.75
6,O=S(=O)(CC1CCCCO1)Nc1cc(F)ccc1-n1cccn1 (configuration not stated),25.7
7,Cc1cc(S(=O)(=O)N(CC(N)=O)CC(C)C)ccc1Br,60.3
8,Cc1cccc(CN2C(=O)C[C@H]3[C@@H]2CCN3CC2CC2)n1,-14.3
9,CN(C)c1cc(C2CCCN2C(=O)c2ccc(=O)n(C)c2)ccn1 (configuration not stated),-76.7
10,Cc1nccn1CCN(C)C(=O)C1CCN(C(=O)C2CCCC2)CC1,48.9
11,CCc1c(O)n(C(C)CC)c(SCC(=O)c2ccccc2)nc1=O (configuration not stated),36.7
12,CN1CCc2c(C#N)c(NCC3CCCO3)n3cnnc3c2C1 (configuration not stated),-1.45
13,CCN1CC2(CC1=O)CN(Cc1ccco1)CCN(C(=O)C(C)C)C2 (configuration not stated),57.4
14,CCCC(=O)N(C)CC(=O)Nc1ccc(Br)cn1,-9.37
15,COCCN(C)C[C@@H]1CN(c2nc(C)cc(C)n2)C[C@@H]1CO,32.2
16,CCn1ccnc1CN(C)c1cc(C2CC2)ncn1,52.6
17,Cc1ccc(C(=O)Nc2c(C(=O)N(C)C)nn(C)c2C)cc1C,35
18,c1cc(-c2cnccn2)cc(-c2ccn(CCN3CCCC3)n2)c1,55.1
19,Cc1nnsc1C(=O)N1CCC(c2nc3ccccc3[nH]2)CC1,65.4
20,c1cc(CN2CCCn3cnc(COCC4CC4)c3C2)ccn1,18.5
21,CCNCCc1nc2cc(F)ccc2[nH]1,72.3
22,CC(C)N1CCOC(CC(=O)N2CCCN(Cc3ccncc3)CC2)C1 (configuration not stated),58.5
23,Cc1cc2nc(C(C)C)cc(N(C)CC3CCN(C(C)C)C3)n2n1 (configuration not stated),27.6

row,Compound,INHIBITION [%]
1,Cc1nn(C)c2c(=O)n(Cc3ccc(C#N)cc3)nnc12,8.15
2,Cc1nccn1-c1ccc(=O)n(CCNC(=O)c2cccs2)n1,18.7
3,Cn1ccnc1CN1CCC2(CC1)CN(Cc1ccccc1)C(=O)CO2,33
4,Cc1cc(NC(=O)c2ccc(-n3ncc(C#N)c3N)cc2)n(C)n1,11.2
5,COc1cccc2c1OCC(CNC(=O)Cc1c(C)nc(N)nc1C)C2 (configuration not stated),-13
6,CC(=O)N(C)CC(=O)NCC1CCN(c2cc(Cl)ccc2C)C1 (configuration not stated),-23.7
7,N#Cc1ccccc1CN1CCCC(c2nccn2CC2CC2)C1 (configuration not stated),33.4
8,Cn1c(=O)n(C)c2cc(NS(=O)(=O)Cc3ccccc3)ccc21,2.03
9,COCCN1C[C@@H]2CN(c3cc(OC)ncn3)CCC[C@]2(C(=O)O)C1,57.1
10,O=C1[C@@H]2CCN(CC3CCOCC3)C[C@@H]2OCCN1c1ccccc1,-37.8
11,Cn1cc(CCNCc2cc(Cl)c3c(c2)OCCO3)cn1,-9.4
12,Cc1ccc(C(=O)NS(C)(=O)=O)cc1-n1cccc1,5.23
13,CCNc1ncc(C)c(-c2cnn(C)c2)n1,27.6
14,CC(=O)N1CCCCC1c1nc(C)cc(-c2ccccc2C(=O)O)n1 (configuration not stated),15.9
15,O=C(c1cocn1)N1C[C@@H]2COC[C@]2(COc2cccnc2)C1,43.9
16,COCCn1ccc(NC(=O)Nc2ccc(C(N)=O)c(F)c2)n1,11.1
17,Cc1nc(CN(C)C2CCN(Cc3c(C)noc3C)C2)no1 (configuration not stated),21.5
18,O=C(NCC1CCS(=O)(=O)C1)N(Cc1ccccn1)C1CC1 (configuration not stated),4.1
19,CC(c1ccc(F)cc1)n1ccnc1-c1cc2n(n1)CCCNC2 (configuration not stated),58.3
20,Cc1nc(C2(O)CCCNCC2)sc1CCOc1ccccc1F (configuration not stated),0.301
21,Cc1cc(NCCCNc2cccnc2)n2nc(C)c(C)c2n1,3.945

# Reference: ChEMBL document CHEMBL4513216, “Probing the Open Global Health Chemical Diversity Library for Multistage-Active Starting Points for Next-Generation Antimalarials” (ACS Infect Dis, 2020)
